Measured values from article PMC4336329 (PLoS ONE, 2015).
Out of some 310,000 compounds screened, about 14,000 (4.5%) showed an effect of 50% or more. The effect is printed as a negative number. This is one part of a sample in which strong results are shown more often than they occur.

Target: human ether-à-go-go-related gene (hERG) potassium channel (human, UniProt Q12809)
Test: primary screen, population patch clamp on CHO cells stably expressing hERG; higher = less effect of the substance
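Note: peak tail current of the secondary pulse compared with the same well before compound.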

Sequence of human ether-à-go-go-related gene (hERG) potassium channel (Q12809 whole entry, looked up): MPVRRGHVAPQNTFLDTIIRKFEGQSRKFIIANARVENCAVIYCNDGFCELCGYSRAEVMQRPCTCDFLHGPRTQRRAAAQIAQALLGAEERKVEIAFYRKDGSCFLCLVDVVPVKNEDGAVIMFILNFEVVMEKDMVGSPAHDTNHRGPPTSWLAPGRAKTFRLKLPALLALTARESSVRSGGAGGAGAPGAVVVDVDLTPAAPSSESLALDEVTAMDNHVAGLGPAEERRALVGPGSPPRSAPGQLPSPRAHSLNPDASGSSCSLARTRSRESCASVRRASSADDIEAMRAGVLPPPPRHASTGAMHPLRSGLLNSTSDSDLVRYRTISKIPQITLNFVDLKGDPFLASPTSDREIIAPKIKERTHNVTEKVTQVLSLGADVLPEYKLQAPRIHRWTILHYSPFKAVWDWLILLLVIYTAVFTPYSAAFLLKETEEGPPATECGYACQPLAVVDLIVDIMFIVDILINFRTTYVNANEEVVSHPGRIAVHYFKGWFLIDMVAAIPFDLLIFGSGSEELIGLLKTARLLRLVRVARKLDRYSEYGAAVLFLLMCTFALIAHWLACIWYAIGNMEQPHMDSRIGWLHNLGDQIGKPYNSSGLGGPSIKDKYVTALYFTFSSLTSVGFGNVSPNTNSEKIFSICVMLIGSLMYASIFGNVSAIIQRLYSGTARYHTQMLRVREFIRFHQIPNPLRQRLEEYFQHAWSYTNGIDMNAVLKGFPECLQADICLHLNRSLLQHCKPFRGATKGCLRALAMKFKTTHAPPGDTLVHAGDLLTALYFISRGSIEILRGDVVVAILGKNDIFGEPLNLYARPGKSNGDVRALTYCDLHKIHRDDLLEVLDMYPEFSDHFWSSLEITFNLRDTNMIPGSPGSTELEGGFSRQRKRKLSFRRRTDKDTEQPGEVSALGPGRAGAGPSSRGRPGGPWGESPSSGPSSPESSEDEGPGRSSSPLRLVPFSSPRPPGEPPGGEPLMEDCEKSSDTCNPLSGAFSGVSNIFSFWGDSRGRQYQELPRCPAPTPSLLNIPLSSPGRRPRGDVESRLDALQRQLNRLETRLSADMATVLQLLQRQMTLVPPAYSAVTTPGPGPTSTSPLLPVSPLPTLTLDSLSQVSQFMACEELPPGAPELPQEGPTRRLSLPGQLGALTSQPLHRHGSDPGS

SMILES | hERG current change (%, negative = inhibition) at 10uM
CN1CCN(C(=O)c2ccc(Oc3ccc([N+](=O)[O-])cc3)cc2)CC1 | -50.6%
CCOC(=O)c1cc2ccccc2nc1C | 5.32%
c1ccc(-c2ccccc2OCCN2CCCC2)cc1 | -26.6%
Cc1ccccc1C1NS(=O)(=O)N=C1N (stereo not drawn) | 23.3%
C/C(=N\OCc1ccc(C#N)cc1)c1ccccc1 | 12.1%
CCOc1ccc(CN2CCN(Cc3cnc(-c4ccccc4)s3)CC2CCO)cc1 (stereo not drawn) | -90.7%
Cc1ccsc1/C=N\NC(=O)c1cc(C(C)(C)C)[nH]n1 | -9.77%
COCCNC(=O)CN1C(=O)COc2ccc(S(=O)(=O)N3CCCCCC3)cc21 | 20.3%
Cc1noc(C)c1COC(=O)C1COc2ccccc2O1 (stereo not drawn) | 15.2%
CCn1c(SCC(=O)Nc2nc(-c3ccccc3)cs2)nnc1-c1ccccc1 | -66.6%
Cn1c(N)c(S(=O)(=O)N2CCCC2)c(=O)n(C)c1=O | 26.2%
O=C(C1CCN(c2nnc(-n3cccc3)s2)CC1)N1CCN(c2cccc(C(F)(F)F)c2)CC1 | -22.8%
Cc1ccc(NC(=O)c2cccc(N3C(=O)C4C5C=CC(C5)C4C3=O)c2)cc1C (stereo not drawn) | -7.07%
Cc1ccc(C(=O)NC(C(=O)NC2CCCC2)c2ccccc2)cc1 (stereo not drawn) | 15%
CCOC(=O)C1(Cc2cccc(F)c2)CCN(Cc2cnn(CC)c2)CC1 | -32.2%
C/C(Cn1cnc([N+](=O)[O-])n1)=N\NC(=O)c1ccccc1O | 8.06%
COc1ccc(C(=O)NC2CCN(CC(=O)NCc3cccc(OC)c3)CC2)cc1 | -19.9%
CCOC(=O)C1(CCCc2ccccc2)CCN(C(=O)CCc2cnccn2)CC1 | -66.4%
CN(C)c1nc(N)ncc1-c1ccc(Oc2ccccc2)cc1 | 18%
O=C1CC(NS(=O)(=O)c2ccc([N+](=O)[O-])cc2)CN1c1ccc2c(c1)OCCO2 (stereo not drawn) | -1.64%
Cc1ccc(S(=O)(=O)N(C)C)cc1NC(=S)N(C)C1CCN(C)CC1 | 16.2%
CCCCn1cnc2cc(NCc3cccc(OC)c3O)ccc21 | -51.2%
Cc1ccccc1CSc1nnc(-c2cccs2)n1Cc1ccco1 | -41.7%
CN(C)CCN(C(=O)c1cccc(N2C(=O)CCC2=O)c1)c1nc2ccc(Br)cc2s1.Cl | -48.7%

SMILES | hERG current change (%, negative = inhibition) at 10uM
O=C(NC1CC2CCCC(C1)N2Cc1ccccc1)c1ccc([N+](=O)[O-])cc1 (stereo not drawn) | -81%
CN1CCN(c2nc(-c3cccs3)nc3ccccc23)CC1 | -73.9%
COc1ccc(OC)c(N(CC(=O)Nc2cccnc2)S(=O)(=O)c2ccc(OC)c(OC)c2)c1 | -17.9%
C[n+]1c(-c2ccccc2)cc(-c2ccc(O)cc2)cc1-c1ccccc1.[O-][Cl+3]([O-])([O-])[O-] | -61.4%
O=c1cc(Nc2cccc(Br)c2)[nH]c(=O)[nH]1 | -11.5%
COc1cccc(CN(C)CC(=O)NNC(=O)c2ccc(Cl)cc2)c1 | -12.5%
OCC(Cc1ccccc1)Nc1c2ccccc2nc2ccccc12 (stereo not drawn) | -71.2%
Cc1ccc(C)c(OCC(O)CN2CCN(CCN3C(=O)c4cccc5cccc(c45)C3=O)CC2)c1.Cl (stereo not drawn) | -67.3%
C=CCNCCOCCOc1ccc(Cl)cc1C(C)(C)C.O=C(O)C(=O)O | 11.2%
CCn1c(SC)nnc1-c1nnc(SC)n1CC | -7.09%
CCN(CC)CCCNC(=O)Cn1nc(-c2ccccc2)ccc1=O | -24.4%
O=C(c1ccccc1)N1CCN(c2ccc([N+](=O)[O-])c(NCc3ccco3)c2)CC1 | -47.2%
COC(=O)/C=C1/SC(=NC(=O)c2ccccc2)NC1=O | -13.9%
COCC(=O)Nc1cc(C(=O)Nc2ccccc2C)ccc1Cl | -3.92%
COc1ccc(CCNC(=O)C2CC3Cn4c(nc5cc6ccccc6cc54)C3N2C)cc1 (stereo not drawn) | -43.7%
Cc1cccc(NC(=O)CSc2nc3nc(C)cc(C)c3c(=O)[nH]2)c1 | 4.65%
O=C(CCc1ccccc1)Nc1ccc(NC(=O)C2CCCCC2)nc1 | 7.57%
CCOC(=O)CC(=O)c1cc(OC)c(OC)c(OC)c1 | -3.44%
CC(C)(Oc1ccc(Cl)cc1)C(=O)NC1CCN(Cc2ccccc2)CC1 | -70.4%
CCN(CC(=O)NCc1cccs1)C(=O)c1cccc(S(=O)(=O)N2CCc3ccccc32)c1 | -71.3%
Cc1ccccc1C(=O)Nc1nnc(-c2cccnc2)o1 | 18.4%
Cc1ccc(CN2CCC(n3nccc3NC(=O)CCOc3ccccc3)CC2)o1 | -20.7%
NNC(=O)c1csc(-c2cccc(C(F)(F)F)c2)n1 | -30%
COc1ccc(NC(=O)CN(C)C(=O)c2ccc(N3CCCC3)c([N+](=O)[O-])c2)cc1 | -54%

SMILES | hERG current change (%, negative = inhibition) at 10uM
O=C(COc1ccccc1)Nc1ccc2oc(=O)ccc2c1 | 4.76%
N#Cc1ccc(C(=O)Nc2ccc(S(=O)(=O)NC3=NCCCCC3)cc2)cc1 | -1.54%
COC(=O)c1ccc(C)c(NC(=O)CCc2ccc(OC)c(OC)c2)c1 | 6.37%
CCOc1ccc(C(NC(=O)c2ccco2)c2ccc(OC)c(OC)c2)cc1 (stereo not drawn) | -39.9%
CCCCCCn1cnc2c(oc3nc4c(cc32)CCCC4)c1=O | 5.16%
COC(=O)CC1c2cc(OC)c(OC)cc2CC(=O)c2cc(OC)c(OC)cc21 (stereo not drawn) | 6.73%
CCOC(=O)c1c(NC(C)=O)sc2c(O)c(Br)ccc12 | 6.88%
C/C(=N\Nc1ccccn1)c1ccc(C(C)C)cc1 | 23.7%
N#Cc1c2c(c(Nc3ccc(O)cc3)n3c1nc1ccccc13)CCC2 | 5.51%
O=[N+]([O-])c1cnn(-c2nc(-c3ccccc3)cc(C(F)(F)F)n2)c1 | 8.82%
COc1cccc(CC2(CO)CCCN(Cc3cn[nH]c3C3CCCCC3)C2)c1 (stereo not drawn) | -45.1%
c1ccc(N2CCN(c3nc4ccccc4[nH]3)CC2)nc1 | -64.4%
Cc1ccc(S(=O)(=O)N(Cc2cccnc2)Cc2cc3ccccc3[nH]c2=O)cc1 | -19.5%
CCOC(=O)N1CCN(S(=O)(=O)/C=C/c2ccccc2)CC1 | -17.5%
O=C(NCCCCc1ccccc1)C12CN(Cc3ccccc3)CC1C(c1cccc([N+](=O)[O-])c1)=NO2 (stereo not drawn) | -6.27%
OC(COC(c1ccccc1)c1ccccc1)CN1CCN(c2cccc(Cl)c2)CC1 (stereo not drawn) | 6.16%
Cc1ccc(C)c(N2CCN(C(=O)CCC(=O)N3CCOc4ccc(Cl)cc43)CC2)c1 | -18.9%
CS(=O)(=O)O.NC(=Nc1ccccc1)NC(=O)c1nc(Cl)c(N)nc1N | -50%
CC(=O)c1ccc(C(=O)NC2CC(C)(C)Cc3c2cnn3-c2ccccc2)cc1 (stereo not drawn) | -21.8%
O=C(NCCc1ccccc1Cl)C1CCC(=O)N(Cc2ccc(Cl)cc2)C1 (stereo not drawn) | -56.8%
Cc1csc(NC(=O)CSc2nncc(=O)n2N)n1 | 19%
COc1cccc(NC(=O)Nc2cc(C(=O)O)ccc2N2CC3CC(C2)c2cccc(=O)n2C3)c1 (stereo not drawn) | 8.25%
CCCN1CCC(=O)N(CCSc2ccc(NC(C)=O)cc2)CC1 | 6.8%
CCOC(=O)CC1C(=O)NCCN1C(=O)Nc1ccc(Cl)cc1 (stereo not drawn) | 2.37%

SMILES | hERG current change (%, negative = inhibition) at 10uM
CCOC(=O)c1c(NC(=O)C2C3C=CC(C3)C2C(=O)O)sc2c1CC(C)CC2 (stereo not drawn) | 19.6%
CCN(c1ccccc1)S(=O)(=O)c1ccc(Oc2ccc([N+](=O)[O-])cc2)nc1 | -21%
Cc1ccc(N(C(=O)c2snc(C(N)=O)c2N)C(C(=O)NCC2CCCO2)c2ccc(C)o2)c(C)c1 (stereo not drawn) | -40.9%
CC(C)(C)c1nnc(NC(=O)c2cc(-c3ccccc3)nc3ccccc23)s1 | 17.3%
CCOc1cccc2cc(-c3csc(NC(=O)CCC(=O)NCCCN4CCC(C)CC4)n3)c(=O)oc12 | -44.6%
O=C(Nc1cccnc1)c1ccc(Cl)c(S(=O)(=O)N2CCCCCC2)c1 | -31.6%
CC1CCCN(CCCNC(=O)c2ccc(CS(=O)(=O)c3c(Cl)cccc3Cl)o2)C1 (stereo not drawn) | -44.8%
Cl.c1cncc(CNc2ncnc3sc4c(c23)CCC4)c1 | -56.2%
CN(C)S(=O)(=O)c1ccc(C(=O)OCc2ccc(C#N)cc2)cc1 | -11.1%
COc1cccc(NC(=O)CN(C)C(C)C(=O)Nc2ccc(S(=O)(=O)N3CCOCC3)cc2)c1 (stereo not drawn) | -15.1%
CC(=O)N1CCN(c2ccc(NC(=O)c3cccc(Cl)c3Cl)cc2)CC1 | -8.8%
COc1ccc(OC)c(S(=O)(=O)N2CCN(CC(O)COc3ccc(C#N)cc3)CC2)c1 (stereo not drawn) | -66.2%
CCOC(=O)/C=c1\s/c(=C\c2ccc(C(F)(F)F)cc2)c(=O)n1CC(=O)NCc1ccco1 | 5.47%
CCCCOc1ccc(OCCCN2CCOCC2)cc1.Cl | -23.1%
O=c1cc(CN2CCc3ccccc32)c2ccc(O)cc2o1 | -0.218%
COCCN1CCN(C(=O)C2CCC(=O)N(CCc3ccccc3)C2)CC1 (stereo not drawn) | 5.79%
COc1ccc(C2/C=C\CN(C(=O)C3CCCCC3)CC(=O)N2Cc2ccc(F)cc2)cc1 (stereo not drawn) | -10.1%
Cc1ccc(NS(=O)(=O)c2ccc(NC(=O)N3CCCCC3)cc2)cc1 | 8.78%
Cl.N=C(N)SCc1ccc(O)c([N+](=O)[O-])c1 | -0.169%
O=C(NCc1ccc(F)cc1)c1ccccc1OCc1ccccc1 | -8.06%
Cc1noc(/C=C/c2nn(C)cc2Cl)c1[N+](=O)[O-] | 16.6%
